Bioassay records from PubChem.
Many of the other results were omitted from the sample, so hits are more common in it than they were.
S-ASM inh = Inhibitors of Secretory Acid Sphingomyelinase (S-ASM): qHTS | hit rate 0.006% among 340,000 | Sphingomyelin phosphodiesterase (Homo sapiens), P17405 | Potency, µM (highest dose often 57.5 µM), hits mostly inhibitors | placental ASM, HMU-PC fluorogenic substrate, 60 min
Target sequence (P17405 47-631 limits assumed): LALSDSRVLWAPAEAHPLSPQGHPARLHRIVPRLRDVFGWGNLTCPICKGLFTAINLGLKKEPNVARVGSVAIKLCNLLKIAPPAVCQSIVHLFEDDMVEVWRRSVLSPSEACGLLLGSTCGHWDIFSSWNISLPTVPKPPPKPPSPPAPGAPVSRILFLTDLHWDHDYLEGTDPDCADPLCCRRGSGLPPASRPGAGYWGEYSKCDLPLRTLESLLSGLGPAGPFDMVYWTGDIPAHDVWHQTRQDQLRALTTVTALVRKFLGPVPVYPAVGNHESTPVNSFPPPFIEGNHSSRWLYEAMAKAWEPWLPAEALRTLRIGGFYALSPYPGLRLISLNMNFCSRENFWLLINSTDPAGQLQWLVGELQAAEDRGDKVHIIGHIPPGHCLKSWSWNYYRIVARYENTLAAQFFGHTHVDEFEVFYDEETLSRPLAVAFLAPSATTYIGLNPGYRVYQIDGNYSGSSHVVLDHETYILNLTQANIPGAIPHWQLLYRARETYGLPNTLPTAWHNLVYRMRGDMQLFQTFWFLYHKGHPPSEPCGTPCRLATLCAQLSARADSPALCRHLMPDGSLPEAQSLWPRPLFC
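Steps: dispense placental human ASM, pin compound, wait 10 min at room temperature, add HMU-PC0 substrate at 9 uM final, incubate 60 min at 37 °C, add stop solution raising pH to 10, read fluorescence.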
Mito fusion act = qHTS Assay for Small Molecule Inhibitors of Mitochondrial Division or Activators of Mitochondrial Fusion | hit rate 0.23% among 320,000 | AID 485298, 2010 | S. cerevisiae fusion-defective mutant growth rescue, CellTiterGlo 48 h | Potency, µM (doses to about 46.1 µM), hits mostly activators; note: nearly all actives have a fitted effect of over 45% in size
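Compounds are tested for their ability to restore growth of mitochondrial fusion-defective yeast strains at non-permissive 37C in YPEG medium over 48 hours. Viability is quantified by luciferase luminescence.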
ClpP mod = qHTS Assay for Activators of ClpP; ATP-dependent Clp protease proteolytic subunit (Bacillus subtilis (strain 168)), P80244; purified B. subtilis ClpP, FRET peptide cleavage, 20 min; Potency, µM (titrated, usually from 57.5 µM); hit rate 1.9% among 340,000; active = well fitted falling curve with a large enough effect; inconclusive = small, poorly fitted or top-dose-only effect; inactive = no such curve, though single readings can be large or run the other way; note: the source files actives as falling curves though it sought activators and does not explain the sign; nearly all actives have a fitted effect of over 65% in size
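Purified B. subtilis ClpP, 10 microg/mL final in Tris/HCl pH8 with KCl, BSA, glycerol and Tween-20, cleaved an Abz/nitrotyrosine-quenched decapeptide. Fluorescence (ex 320, em 430) was read at 0 and 20 min at room temperature. Delta was normalized to 5.8 microM ADEP and DMSO/no-enzyme controls.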
RGS4 inhibitor = Inhibitors of Regulator of G Protein Signaling (RGS) 4: qHTS; Transcreener GDP fluorescence polarization, RGS4-accelerated GTP hydrolysis; Potency, µM (series often up to 114 µM), usual class: inhibitors; hit rate 0.039% among 390,000; AID 504845, 2011; note: nearly all actives have a fitted effect of over 75% in size
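MLSMR compounds (23 nl, pin-transferred) preincubated 10 min at room temperature with a 500nM (2x) first reagent, then RGS4 at 900nM (2x) plus Transcreener GDP mix added; fluorescence polarization (620/688 nm) read before and after 90 min at 30 °C.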
LDHA block = qHTS assay for inhibitors of human lactate dehydrogenase | L-lactate dehydrogenase A chain (Homo sapiens), P00338 | hit rate 0.15% among 480,000 | AID 1347041, 2019 | activity change, % (values are at about 110 or 230 µM) | purified LDHA, NADH/diaphorase-resazurin fluorescence; hits give low values; in the data active = activity change below about -30%; inconclusive = mostly about -25% to -30%
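Enzyme activity of human lactate dehydrogenase 5 (2 nM; 0.06 mM NADH, 0.2 mM pyruvate, 5 min, RT) is measured via a resazurin/diaphorase fluorescence readout of residual NADH.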
mIDH1 inhibitor = qHTS for Inhibitors of mutant isocitrate dehydrogenase 1 (IDH1): qHTS; IDH1-R132H enzyme, NADPH consumption, diaphorase/resazurin fluorescence; Potency, µM (titrated, usually from 76.6 µM), most hits filed as inhibitors; hit rate 0.093% among 390,000; note: nearly all actives have a fitted effect of over 65% in size
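IDH1-R132H (0.5 ug/mL) preincubated 30 min with compound, then NADPH (0.016 mM) and alpha-KG (2 mM) added; 80 min at RT, pH 7.5. Remaining NADPH coupled via diaphorase/resazurin to fluorescence (540/590 nm); concentration-response curves normalized to no-enzyme control.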
Of the large screens only hits and unclear results are named; the others gave an inactive call. Unless noted, calls come from the whole dose curve; as a rule, active = well fitted curve in the direction sought with a large enough effect; inconclusive = small, poorly fitted or top-dose-only effect, or another doubt; inactive = no such curve, though single readings can be large; an effect the other way counts as inactive or inconclusive.

C[C@H](CO)N1C[C@H](C)[C@@H](CN(C)S(=O)(=O)c2ccc3ccccc3c2)OCc2cn(nn2)CCCC1=O	none (no result: S-ASM inh, Mito fusion act, RGS4 inhibitor)
CCOc1cc2ccccc2cc1C(=O)Nc1ccc2oc(C)nc2c1	none (no result: S-ASM inh, Mito fusion act, ClpP mod, RGS4 inhibitor, mIDH1 inhibitor)
Cc1ccc(S(=O)(=O)N2CCC(CN3C(=O)c4cccc5cccc(c45)C3=O)CC2)cc1	ClpP mod 25µM
CC/C=C(/C)C(=O)NC(C)c1ccncc1 (stereo not drawn)	none (no result: S-ASM inh, Mito fusion act, ClpP mod, RGS4 inhibitor, mIDH1 inhibitor)
CCN(CC(=O)Nc1ccc(NC(C)=O)cc1)CC(=O)Nc1ccc(Cl)c(Cl)c1	LDHA block -45.2
Cc1cccc(C)c1OCC(O)Cn1cnc2ncccc2c1=O (stereo not drawn)	none (no result: S-ASM inh, Mito fusion act, ClpP mod, RGS4 inhibitor, mIDH1 inhibitor)
COCCNC(=O)c1c(N)n(-c2cccc(C)c2)c2nc3ccccc3nc12	none
C#CCN1CCC(C(=O)Nc2ccccc2CC)CC1	none (no result: S-ASM inh, Mito fusion act, ClpP mod, RGS4 inhibitor, mIDH1 inhibitor)
C=CCNC(=O)c1c(N)n(-c2cccc(S(N)(=O)=O)c2)c2nc3ccccc3nc12	ClpP mod 14µM
C=CC(=O)Nc1ccc(Br)cc1	ClpP mod 16µM
COc1ccccc1CNC(=O)c1ccc(CS(=O)c2ccc(Br)cc2)o1 (stereo not drawn)	none (no result: S-ASM inh, Mito fusion act, ClpP mod, RGS4 inhibitor, mIDH1 inhibitor)
OCCC1CN(Cc2nc(-c3ccccc3)cs2)CCN1Cc1ccc(F)cc1 (stereo not drawn)	Mito fusion act 11µM
CS(=O)(=O)Nc1ccccc1C(=O)Nc1cc(Cl)cc(Cl)c1	ClpP mod 14.1µM
COC(=O)COc1cc(OCC(=O)OC)c2c(C)c(Cl)c(=O)oc2c1	ClpP mod 14µM
Cc1ccc(N2C(=O)CC(Cc3ccc(Cl)cc3)C2=O)cc1 (stereo not drawn)	ClpP mod 7.1µM
Cc1ccc(-n2nc(-c3ccccc3)cc2Nc2ccccc2N)cc1	Mito fusion act inconclusive, RGS4 inhibitor inconclusive
CCOC(=O)CC(=O)CSc1nc(-c2ccc3c(c2)OCO3)cc(C(F)(F)F)c1C#N	ClpP mod 20µM
CC(Sc1nc(-c2ccccc2)c(-c2ccccc2)[nH]1)C(=O)NCC1CCCO1 (stereo not drawn)	ClpP mod 28µM (no result: S-ASM inh, Mito fusion act, RGS4 inhibitor)
Cc1ccc(CC2CC(=O)N(c3ccc(C)cc3)C2=O)cc1 (stereo not drawn)	none
CCOC(=O)c1cc2c(=O)n3ccccc3nc2n(C(C)C)c1=NC(=O)c1ccncc1	ClpP mod 28.2µM
O=c1c2c(nc3c(-c4ccc(Cl)cc4)c[nH]n13)CCCC2	ClpP mod 14µM
Cc1ccccc1Cc1c(C)nc2nc(SCC(=O)NCc3ccco3)nn2c1C	none
c1ccc(-c2nc3ccccc3o2)nc1	ClpP mod 13µM
CCC(=O)Nc1ccc(Cl)c(NC(=O)c2cccc3c(Br)cccc23)c1	none (no result: S-ASM inh, Mito fusion act, ClpP mod, RGS4 inhibitor, mIDH1 inhibitor)
C=CCOc1ccccc1C1C2=C(CC(C)(C)CC2=O)Nc2c1c(=O)n(C)c(=O)n2C (stereo not drawn)	ClpP mod 28µM
COc1cccc2sc(Nc3nc4ccc(NC(C)=O)cc4s3)nc12	ClpP mod 1.12µM
CC1(C)Cc2c(cnn2-c2ccccc2)C(=O)/C1=N\NC(=O)c1ccccc1N	none
Cc1nc(Nc2c(Cl)cccc2Cl)sc1C(=O)Nc1ccccc1	Mito fusion act 18µM (no result: ClpP mod)
COC(=O)c1cc2ccccc2oc1=O	ClpP mod 20µM
O=C(CCCn1c(=O)c2sccc2n(Cc2cc(=O)n3ccccc3n2)c1=O)NCc1ccco1	none
COc1ccc(-c2cc3ccccc3n2CC(O)CN2CCC(C)CC2)cc1 (stereo not drawn)	none
COCCNC(=O)c1c(N)n(CCCn2ccnc2)c2nc3ccccc3nc12	ClpP mod 16µM
CCOC(=O)c1c(C)n(CC)c2ccc(OC)cc12	none (no result: S-ASM inh, Mito fusion act, ClpP mod, RGS4 inhibitor, mIDH1 inhibitor)
